Laboratory results from PubChem BioAssay (NCI).
About 83,000 compounds went through this panel and 20% of them were active in at least one assay; those are over-represented in the sample as a whole.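 Method: cells in 96-well plates; compound added at one concentration; 48 h incubation; percent growth measured; values under 10 scored active.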 Unmarked numbers belong to inactive results. Calls of active or inactive are those of the source.

Legend:
Test in all cases: NCI-60 one-dose screen, 48 h (100 = growth as untreated, 0 = no growth, -100 = all killed)
Details in all cases: 10 µM
T-47D breast = system: T-47D breast
MDA-MB-435 melanoma = system: MDA-MB-435 melanoma
SW-620 colon = system: SW-620 colon
MCF7 breast = system: MCF7 breast
HCT-116 colon = system: HCT-116 colon
HCC-2998 colon = system: HCC-2998 colon
KM12 colon = system: KM12 colon

Compound	growth (T-47D breast)	growth (MDA-MB-435 melanoma)	growth (SW-620 colon)	growth (MCF7 breast)	growth (HCT-116 colon)	growth (HCC-2998 colon)	growth (KM12 colon)
N#Cc1ncc(-c2cc(F)ccc2F)c(NC2CCCCCC2)n1	69.5%	93.6%	96.1%	82.3%	85.6%	82.3%	36.4%
CCOC(=O)c1cc(-c2ccccc2)nc(N)n1	114%	102%	103%	87.6%	104%	109%	110%
C=C[C@]1(C)C=C2C(=O)[C@@]3(O)OC(=O)[C@@]4(CCCC(C)(C)[C@H]34)[C@@]2(O)CC1	-52.8% (active)	-90.6% (active)	-42% (active)	0.55% (active)	–	-91.3% (active)	8.33% (active)
Nc1c(CNCc2nnn(Cc3ccccc3)c2N)nnn1Cc1ccccc1	101%	107%	95.9%	101%	103%	98.7%	98.3%
C#CCNCCN1C(=O)c2ccc3c4c(ccc(c24)C1=O)C(=O)N(CCNCC#C)C3=O	54.8%	-35.8% (active)	26.9%	14.9%	-10.7% (active)	13.2%	30.9%
Cn1cnc([N+](=O)[O-])c1Sc1nnc(-c2ccccc2)c(-c2ccccc2)n1	9.12% (active)	42.1%	48%	61.9%	32.8%	96.8%	92.5%
COc1ccc(-c2csc(NC(=O)CO[N+](=O)[O-])n2)cc1	57%	106%	103%	92.6%	102%	105%	95.8%
COc1ccc(-c2cc(/C=C3\C(=O)Nc4cc(Cl)ccc43)[nH]n2)cc1OC	96.5%	7.28% (active)	47.1%	32.2%	50.9%	98.8%	64.4%
COc1ccc(Cn2cc3c(c2-c2cc(OC)c(OC)c(OC)c2)CCc2cnoc2-3)cc1[N+](=O)[O-]	40%	-53.9% (active)	26.6%	26.6%	19.4%	18%	24.7%
CN(C)c1ccc2cc(-c3cc4c(oc3=O)-c3ccccc3OC4O)c(=O)oc2c1 (stereo not given)	-12.3% (active)	-23.8% (active)	17.1%	18.7%	12.8%	–	-37.7% (active)
Cc1ccc(/C(CS(=O)(=O)c2ccc(C)cc2)=N\O)cc1	103%	89%	106%	91.3%	103%	103%	115%
CS(=O)(=O)Nc1ccc([N+](=O)[O-])cc1Oc1ccccc1	84%	101%	104%	102%	100%	93%	94.5%
COc1ccc(-c2nnc(N3CCN(C(=O)CN4CCN(c5ccc(Cl)cc5)CC4)CC3)nc2-c2ccc(OC)cc2)cc1	38.2%	68%	69.3%	37.1%	34.1%	75.2%	50.5%
Nc1ccn([C@@H]2O[C@H](COP(=O)(O)O[C@@H]3C[C@H](n4cc(F)c(=O)[nH]c4=O)O[C@@H]3COP(=O)(O)O[C@@H]3C[C@H](n4cc(F)c(=O)[nH]c4=O)O[C@@H]3COP(=O)(O)O[C@@H]3C[C@H](n4cc(F)c(=O)[nH]c4=O)O[C@@H]3COP(=O)(O)O[C@@H]3C[C@H](n4cc(F)c(=O)[nH]c4=O)O[C@@H]3COP(=O)(O)O[C@@H]3C[C@H](n4cc(F)c(=O)[nH]c4=O)O[C@@H]3COP(=O)(O)O[C@@H]3C[C@H](n4cc(F)c(=O)[nH]c4=O)O[C@@H]3COP(=O)(O)O[C@@H]3C[C@H](n4cc(F)c(=O)[nH]c4=O)O[C@@H]3COP(=O)(O)O[C@@H]3C[C@H](n4cc(F)c(=O)[nH]c4=O)O[C@@H]3COP(=O)(O)O[C@@H]3C[C@H](n4cc(F)c(=O)[nH]c4=O)O[C@@H]3COP(=O)(O)O[C@@H]3C[C@H](n4cc(F)c(=O)[nH]c4=O)O[C@@H]3COP(=O)(O)OCCOCCOCCOCCOCCOCCO)[C@H](O)C2O)c(=O)n1 (stereo not given in full)	80.5%	61.4%	58.2%	19.4%	20.4%	50.4%	47%
CN(C)CCCN1c2ccccc2Sc2ccc(C(F)(F)F)cc21	5.93% (active)	-39.3% (active)	9.61% (active)	-39.7% (active)	1.99% (active)	-65.9% (active)	0.137% (active)
O=C(NC1CCN(Cc2ccccc2)CC1)c1cc(-c2ccncc2)nc2ccc(Cl)cc12	29.8%	28%	23.5%	17.7%	9.97% (active)	44.4%	26.1%
CCC(CCNc1cc(OC)cc2cccnc12)CN1C(=O)c2ccccc2C1=O (stereo not given)	32.7%	107%	135%	31.1%	99.5%	105%	99%
C[C@]12CC[C@H]3[C@@H](CC=C4C[C@@H](O)CC[C@@]43C)[C@@H]1CC[C@@H]2C(=O)C/C=N/O	77.2%	97.1%	102%	95.6%	–	94.1%	96.6%
COc1ccc2nc(NC(=O)Nc3c(F)cccc3F)sc2c1	106%	99%	105%	95.6%	102%	102%	112%
O=C(Nc1ccc(Oc2ccc(Nc3nc4ccccc4s3)cc2)cc1)Nc1ccc(Cl)c(Cl)c1	13.9%	25.4%	33.6%	29.3%	16.8%	29.4%	20.7%
O=C(Nc1cccc([N+](=O)[O-])c1)NN1CCCCCC1	81.7%	102%	95.9%	100%	–	94.8%	98.7%
NS(=O)(=O)c1ccc(N2N=C(c3ccc(-c4ccccc4)cc3)CC2c2ccc(Cl)cc2)cc1 (stereo not given)	74.6%	77.4%	93.2%	62.6%	50.4%	89.3%	68.6%
CCOc1nc(-c2ccccc2)cc2c(O)c(C(=O)N/N=C/c3ccc(OC)cc3)[nH]c(=O)c12	80.9%	113%	110%	101%	109%	–	107%
COc1cc(Cn2c(-c3ccccc3)cc3c2-c2oncc2CC3)cc(OC)c1	45.8%	-39.5% (active)	23.8%	14.1%	6.79% (active)	17.4%	10.2%
Clc1ccc(-c2nc(-c3cccs3)cn3ccnc23)cc1	16.3%	23.2%	57.3%	19.1%	68%	47.8%	50.5%
